Counter-ions that a name gives are not always drawn.
Legend:
[1] = target: IKZF1 (dCK*-IKZF1 fusion in HEK293FT) (UniProt Q13422); experiment: inhibition of IKZF1 HTRF signal (DMSO = 0%, pomalidomide 10 uM = 100%); higher = lower IKZF1 protein level; conditions: compound concentration: 5 uM, overnight (~20 h)
Method in brief: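 Values are percent inhibition of IKZF1 signal, normalised plate by plate against vehicle and a reference degrader. HEK293FT cells stably expressing an IKZF1 fusion were seeded at 2000 per well in 384-well plates and exposed to 5 μM compound in single wells overnight at 37 °C. After 30 min lysis at room temperature, lysates were incubated overnight with a commercial HTRF total-IKZF1 antibody kit, and the background-subtracted 665/620 nm time-resolved FRET ratio was read. On each plate, vehicle was set at 0% and the reference degrader at 100%.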

[2] = test system: HEK293FT dCK*-only; experiment: relative growth in counter assay (no AraC = 100%, AraC + DMSO = 0%); higher = more growth rescue independent of IKZF1; conditions: compound concentration: 5 uM; AraC concentration: 0.3 uM; overnight pretreatment + 4 days AraC
Method in brief: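 This counter assay used HEK293FT cells expressing only an engineered kinase construct, seeded at 300 per well in 384-well plates. Compound was added at 5 μM 2 h after seeding, and after overnight at 37 °C the cells received a nucleoside suicide substrate at 0.3 μM plus medium for 4 days. On day 5, nuclei stained with Hoechst 33342 were counted by imaging, and relative growth was normalised per plate; wells without suicide substrate were set at 100% and wells with substrate plus vehicle at 0%.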

[3] = test system: HEK293FT dCK*-IKZF1; experiment: relative growth recovery (pomalidomide 10 uM = 100%, DMSO = 0%); higher = more growth rescue (IKZF1 fusion degradation); conditions: compound concentration: 5 uM; AraC concentration: 0.3 uM; overnight pretreatment + 4 days AraC
Method in brief: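 HEK293FT cells stably expressing an engineered deoxycytidine kinase–IKZF1 fusion were seeded at 300 per well in 384-well plates and given 5 μM compound 2 h later. After overnight incubation at 37 °C, a nucleoside suicide substrate at 0.3 μM was added with medium for 4 days, and on day 5 Hoechst 33342-stained nuclei were counted by whole-well imaging. Growth recovery was normalised per plate between a reference degrader and vehicle, set to 100% and 0% respectively, and the values are means of duplicates run on different days.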

Sequence of IKZF1 (dCK*-IKZF1 fusion in HEK293FT) (Q13422 whole entry, looked up, the tested form may be a part): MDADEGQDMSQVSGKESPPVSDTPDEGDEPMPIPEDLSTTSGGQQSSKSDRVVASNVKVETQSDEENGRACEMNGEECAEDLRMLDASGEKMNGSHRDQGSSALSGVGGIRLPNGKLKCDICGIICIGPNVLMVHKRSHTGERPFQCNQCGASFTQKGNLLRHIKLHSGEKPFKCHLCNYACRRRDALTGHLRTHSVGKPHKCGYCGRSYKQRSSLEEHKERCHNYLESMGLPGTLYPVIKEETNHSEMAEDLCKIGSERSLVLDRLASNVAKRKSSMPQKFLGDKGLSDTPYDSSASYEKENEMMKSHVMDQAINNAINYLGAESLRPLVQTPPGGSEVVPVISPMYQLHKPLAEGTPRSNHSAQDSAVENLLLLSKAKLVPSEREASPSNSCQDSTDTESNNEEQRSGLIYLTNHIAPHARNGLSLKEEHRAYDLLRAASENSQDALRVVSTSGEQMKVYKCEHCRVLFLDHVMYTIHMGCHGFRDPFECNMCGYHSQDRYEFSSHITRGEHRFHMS

SMILES | inhibition of IKZF1 HTRF signal [1] [%] | relative growth in counter assay [2] [%] | relative growth recovery [3] [%]
CCCCC(=O)OCC(=O)[C@]1(O)Cc2c(O)c3c(c(O)c2[C@@H](O[C@H]2C[C@H](NC(=O)C(F)(F)F)[C@H](O)[C@H](C)O2)C1)C(=O)c1c(OC)cccc1C3=O [Valrubicin] | -26.2 | -34.4 | -11.8
C=C1C(=O)O[C@H]2[C@H]1CC/C(C)=C\CC[C@@]1(C)O[C@@H]21 [Parthenolide ((-)-Parthenolide)] | -18.3 | -33.7 | -11.6
COc1cc(N2CCN(C)CC2)ccc1Nc1nccc(-c2cn(C)c3cnccc23)n1 | -30.7 | -9.1 | -0.12
CC(C)(C)C1=CC=C(CN(C)[C@H](C(N[C@H]([C@](NC(C)(C)C)=O)CC2=CC=C(OCC3=CC=CC=C3)C=C2)=O)CC(C)C)C=C1 | -24.5 | 1.14 | -2.38
NS(=O)(=O)c1cc2c(cc1Cl)NC(C(Cl)Cl)NS2(=O)=O (centres undefined) | 19.3 | -3.14 | -3.58
CC(O)(C(=O)Nc1ccc(S(=O)(=O)c2ccccc2)cc1)C(F)(F)F (centres undefined) | -44.3 | -0.27 | 0.77
CSc1ccc2c(c1)N(CCC1CCCCN1C)c1ccccc1S2 (centres undefined) | -29 | 7.95 | -4.45
CO[C@H]1C[C@@H]2CC[C@@H](C)[C@@](O)(O2)C(=O)C(=O)N2CCCC[C@H]2C(=O)O[C@H]([C@H](C)C[C@@H]2CC[C@@H](O)[C@H](OC)C2)CC(=O)[C@H](C)/C=C(\C)[C@@H](O)[C@@H](OC)C(=O)[C@H](C)C[C@H](C)/C=C/C=C/C=C/1C [Rapamycin] | -24.4 | -20.8 | -7.58
Nc1ncc(Cc2ccc(Br)cc2)s1 | -28.6 | -1.27 | -1.02
CC(C)(C)c1ccc(/C=C/C(=O)Nc2ccc3c(c2)OCCO3)cc1 | -32 | -1.73 | 0.45
C=CC(=O)Nc1cccc(Oc2nc(Nc3ccc(N4CCN(C)CC4)cc3)ncc2Cl)c1 | 23.4 | -29.5 | -9.69
CN(C)CC/C=C1/c2ccccc2Sc2ccc(Cl)cc21 | -9.91 | 11.5 | -0.74
Cc1nc(-c2cccnc2)sc1C(=O)Nc1ccccc1-c1cn2c(CN3CCOCC3)csc2n1 | 6.43 | -2.87 | -0.27
CCOC(=O)Nc1ccc2c(c1)N(C(=O)CCN1CCOCC1)c1ccccc1S2 [moracizine] | -24.3 | -9.21 | -0.545
O=C1C=Cc2cc(Br)ccc2C1=O [bonaphthone] | 23 | 1.29 | -2.85
COc1c(C/C=C(\C)CCC(=O)O)c(O)c2c(O)occ2c1C [Mycophenolic Acid] | 14.9 | -30.9 | -9.99
O=C(N/N=C/c1ccc([N+](=O)[O-])o1)c1ccc(O)cc1 | 10.2 | -1.19 | -2
COc1cccc2c(O)c3c(O)c4c(c(O)c3c(O)c12)=C(O[C@H]1C[C@H](N)[C@@H](O)[C@H](C)O1)C[C@](O)(C(=O)CO)C=4 [Epirubicin HCl] | 24 | -34.6 | -13.6
CC(CNC1CCCCC1)OC(=O)c1ccccc1 (centres undefined) [hexylcaine] | -36.3 | 0.35 | -0.215
O=C1CCC(N2C(=O)c3ccccc3C2=O)C(=O)N1 (centres undefined) [thalidomide] | -17.1 | 0.97 | 1.01
C=C1C(=O)O[C@@H]2[C@H]3O[C@]3(C)CC/C=C(\C)CC[C@@H]12 [parthenolide-(alternate-stereo)] | -27.7 | -34.4 | -12.4
CC(=O)[C@@]1(O)C=C(O[C@H]2C[C@H](N)[C@H](O)[C@H](C)O2)c2c(c(O)c3c(O)c4ccccc4c(O)c3c2O)C1 [Idarubicin HCl] | 87.1 | -34.3 | -13
N#CC(c1ccccc1)(c1ccccc1)c1ccccc1Cl | -37.8 | 1.13 | -0.3
CC(CCc1ccc(O)cc1)NCCc1ccc(O)c(O)c1 (centres undefined) [Dobutamine (hydrochloride)] | -39.6 | -8.05 | -1.22
CCN(CC)CCCC(C)Nc1ccnc2cc(Cl)ccc12 (centres undefined) [Chloroquine Diphosphate] | -13.4 | 1.31 | 0.365
C=C1/C(=C\C=C2/CCC[C@]3(C)[C@@H]([C@H](C)CCCC(C)(C)O)CC[C@@H]23)C[C@@H](O)C[C@@H]1O [Calcitriol] | -12.4 | -0.18 | -0.98
O=C(Nc1cc(C(F)(F)F)ccc1O)Nc1cc(C(F)(F)F)ccc1O | -27.7 | -5.68 | -1.77
C1CCC(C(CC2CCCCN2)C2CCCCC2)CC1 (centres undefined) | 11.6 | -1.13 | -2.33
